What all share (experiment): PBM; 200 nM protein, PBS
Holding throughout (conditions): dsDNA, one strand shown

The target in assay [1] is T1, SIX6 (Homo sapiens, UniProt O95475 114-200, L167I).
T1 sequence: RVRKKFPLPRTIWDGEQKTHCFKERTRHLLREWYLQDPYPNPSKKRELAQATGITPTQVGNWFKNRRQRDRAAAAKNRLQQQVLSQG

Assay [2] concerns the target T2, SIX6 (Homo sapiens, UniProt O95475 114-200, L143V).
T2 sequence: T1 sequence with L30V, I54L

Assay [3] deals with T3, SIX6 (Homo sapiens, UniProt O95475 114-200, H141N).
T3 sequence: T1 sequence with H28N, I54L

Assay [4] addresses T4, SIX6 (Homo sapiens, UniProt O95475 114-200, T165P).
T4 sequence: T1 sequence with T52P, I54L

The target of assay [5] is T5, SIX6 (Homo sapiens, UniProt O95475 114-200, L167M).
T5 sequence: T1 sequence with I54M

The target of assay [6] is T6, SIX6 (Homo sapiens, UniProt O95475 114-200, L143M).
T6 sequence: T1 sequence with L30M, I54L

Assay [7] has as its target T7, SIX6 (Homo sapiens, UniProt O95475 114-200, L143I).
T7 sequence: T1 sequence with L30I, I54L

The target in assay [8] is T8, SIX6 (Homo sapiens, UniProt O95475 114-200, T165G).
T8 sequence: T1 sequence with T52G, I54L

For assay [9], the target named is T9, SIX6 (Homo sapiens, UniProt O95475 114-200, T139Q).
T9 sequence: T1 sequence with T26Q, I54L

For assay [10], the target named is T10, SIX6 (Homo sapiens, UniProt O95475 114-200, T165A).
T10 sequence: T1 sequence with T52A, I54L

Assay [11] has as its target T11, SIX6 (Homo sapiens, UniProt O95475 114-200, L167V).
T11 sequence: T1 sequence with I54V

Assay [12] addresses T12, SIX6 (Homo sapiens, UniProt O95475 114-200).
T12 sequence: T1 sequence with I54L

Assay [13] addresses T13, SIX6 (Homo sapiens, UniProt O95475 114-200, T165I).
T13 sequence: T1 sequence with T52I, I54L

The target in a further assay is HOXD13 (Homo sapiens, UniProt P35453 263-343, T313R).
Chain of HOXD13 (P35453 263-343 T313R): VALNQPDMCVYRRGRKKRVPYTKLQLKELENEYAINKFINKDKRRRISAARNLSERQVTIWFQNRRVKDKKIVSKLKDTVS

Residue numbers refer to the chain shown, from its start.

On to GCGGCCCA, for which the binding signal with SIX6 [1] was 8.92 upbm affinity estimate (log intensity, higher = more binding, comparable within an allelic series); in the assay with SIX6 [2] it was 8.97 upbm affinity estimate (log intensity, higher = more binding, comparable within an allelic series); in the assay with SIX6 [3] it was 8.91 upbm affinity estimate (log intensity, higher = more binding, comparable within an allelic series); with SIX6 [4], 9.19 upbm affinity estimate (log intensity, higher = more binding, comparable within an allelic series); with SIX6 [5], 8.93 upbm affinity estimate (log intensity, higher = more binding, comparable within an allelic series); in the assay with SIX6 [6], 8.95 upbm affinity estimate (log intensity, higher = more binding, comparable within an allelic series). The binding signal with SIX6 [7] was 8.94 upbm affinity estimate (log intensity, higher = more binding, comparable within an allelic series); with SIX6 [8], 8.87 upbm affinity estimate (log intensity, higher = more binding, comparable within an allelic series); with SIX6 [9], 8.74 upbm affinity estimate (log intensity, higher = more binding, comparable within an allelic series); with SIX6 [10] it was 8.92 upbm affinity estimate (log intensity, higher = more binding, comparable within an allelic series); with SIX6 [11], 8.8 upbm affinity estimate (log intensity, higher = more binding, comparable within an allelic series); with SIX6 [12] it was 8.92 upbm affinity estimate (log intensity, higher = more binding, comparable within an allelic series). Besides, the binding signal in the assay with SIX6 [13] is 8.91 upbm affinity estimate (log intensity, higher = more binding, comparable within an allelic series).
Take CGGTGGGC: in the assay with HOXD13, the binding signal is 9.46 upbm affinity estimate (log intensity, higher = more binding, comparable within an allelic series).
With CCCTCCGG, the binding signal in the assay with SIX6 [1] is 9.04 upbm affinity estimate (log intensity, higher = more binding, comparable within an allelic series); in the assay with SIX6 [2] it was 8.92 upbm affinity estimate (log intensity, higher = more binding, comparable within an allelic series); with SIX6 [3] it was 9.12 upbm affinity estimate (log intensity, higher = more binding, comparable within an allelic series); with SIX6 [4], 8.9 upbm affinity estimate (log intensity, higher = more binding, comparable within an allelic series); in the assay with SIX6 [5], 9.06 upbm affinity estimate (log intensity, higher = more binding, comparable within an allelic series); with SIX6 [6] it was 8.95 upbm affinity estimate (log intensity, higher = more binding, comparable within an allelic series). The binding signal in the assay with SIX6 [7] was 8.91 upbm affinity estimate (log intensity, higher = more binding, comparable within an allelic series); with SIX6 [8], 9.05 upbm affinity estimate (log intensity, higher = more binding, comparable within an allelic series); in the assay with SIX6 [9], 9.08 upbm affinity estimate (log intensity, higher = more binding, comparable within an allelic series); in the assay with SIX6 [10] it was 9.09 upbm affinity estimate (log intensity, higher = more binding, comparable within an allelic series); with SIX6 [11], 9.06 upbm affinity estimate (log intensity, higher = more binding, comparable within an allelic series); with SIX6 [12], 9.06 upbm affinity estimate (log intensity, higher = more binding, comparable within an allelic series). The binding signal with SIX6 [13] was 9.01 upbm affinity estimate (log intensity, higher = more binding, comparable within an allelic series).
On to CAGCCCGG, for which the binding signal in the assay with HOXD13 is 9.5 upbm affinity estimate (log intensity, higher = more binding, comparable within an allelic series).
On to CAGCGGCC, for which the binding signal is 8.85 upbm affinity estimate (log intensity, higher = more binding, comparable within an allelic series) with SIX6 [1]; 8.77 upbm affinity estimate (log intensity, higher = more binding, comparable within an allelic series) with SIX6 [2]; 8.79 upbm affinity estimate (log intensity, higher = more binding, comparable within an allelic series) with SIX6 [3]; 8.97 upbm affinity estimate (log intensity, higher = more binding, comparable within an allelic series) with SIX6 [4]; 8.8 upbm affinity estimate (log intensity, higher = more binding, comparable within an allelic series) in the assay with SIX6 [5]; 8.83 upbm affinity estimate (log intensity, higher = more binding, comparable within an allelic series) in the assay with SIX6 [6]. The binding signal in the assay with SIX6 [7] was 8.89 upbm affinity estimate (log intensity, higher = more binding, comparable within an allelic series); in the assay with SIX6 [8] it was 8.88 upbm affinity estimate (log intensity, higher = more binding, comparable within an allelic series); in the assay with SIX6 [9] it was 8.81 upbm affinity estimate (log intensity, higher = more binding, comparable within an allelic series); with SIX6 [10] it was 8.75 upbm affinity estimate (log intensity, higher = more binding, comparable within an allelic series); with SIX6 [11] it was 8.83 upbm affinity estimate (log intensity, higher = more binding, comparable within an allelic series); with SIX6 [12], 8.8 upbm affinity estimate (log intensity, higher = more binding, comparable within an allelic series). The binding signal in the assay with SIX6 [13] is 8.74 upbm affinity estimate (log intensity, higher = more binding, comparable within an allelic series).
As to CCCCCCGG, the binding signal with HOXD13 is 8.85 upbm affinity estimate (log intensity, higher = more binding, comparable within an allelic series).
The same measure, in the same setting: the same measure for CCCTGGCC: 9.22 upbm affinity estimate (log intensity, higher = more binding, comparable within an allelic series).
Regarding CCCCTGCG, the binding signal with SIX6 [1] is 8.92 upbm affinity estimate (log intensity, higher = more binding, comparable within an allelic series); with SIX6 [2], 8.67 upbm affinity estimate (log intensity, higher = more binding, comparable within an allelic series); in the assay with SIX6 [3], 8.89 upbm affinity estimate (log intensity, higher = more binding, comparable within an allelic series); with SIX6 [4], 8.67 upbm affinity estimate (log intensity, higher = more binding, comparable within an allelic series); with SIX6 [5], 8.87 upbm affinity estimate (log intensity, higher = more binding, comparable within an allelic series); with SIX6 [6], 8.77 upbm affinity estimate (log intensity, higher = more binding, comparable within an allelic series). For the same sequence, the binding signal with SIX6 [7] was 8.85 upbm affinity estimate (log intensity, higher = more binding, comparable within an allelic series); with SIX6 [8] it was 8.87 upbm affinity estimate (log intensity, higher = more binding, comparable within an allelic series); with SIX6 [9], 8.92 upbm affinity estimate (log intensity, higher = more binding, comparable within an allelic series); with SIX6 [10], 8.91 upbm affinity estimate (log intensity, higher = more binding, comparable within an allelic series); with SIX6 [11], 8.9 upbm affinity estimate (log intensity, higher = more binding, comparable within an allelic series); with SIX6 [12], 8.87 upbm affinity estimate (log intensity, higher = more binding, comparable within an allelic series). Moreover, in the assay with SIX6 [13], the binding signal is 8.84 upbm affinity estimate (log intensity, higher = more binding, comparable within an allelic series).

These data come from article PMC11006913.
